From PubChem BioAssay (NCI) come the findings set out here.

Assay in all cases: NCI-60 one-dose screen, 48 h (100 = growth as untreated, 0 = no growth, -100 = all killed)
Experiment [1] relates to HCT-15 colon. Particulars: 10 µM unless noted.
Experiment [2] concerns HT29 colon. Particulars: 10 µM unless noted.
For experiment [3], the system named is SNB-19 CNS. Particulars: 10 µM unless noted.
Experiment [4] deals with U251 CNS. The following applies: 10 µM unless noted.
The subject of experiment [5] is PC-3 prostate. The following applies: 10 µM unless noted.
Experiment [6] deals with SK-MEL-5 melanoma. The following applies: 10 µM unless noted.
For experiment [7], the system named is UACC-62 melanoma.
Experiment [8] concerns LOX IMVI melanoma. The following applies: 10 µM.
Experiment [9] relates to SK-MEL-28 melanoma. The following applies: 10 µM unless noted.
For experiment [10], the system named is SN12C renal. Particulars: 10 µM unless noted.
In experiment [11] the test system is UO-31 renal. The following applies: 10 µM unless noted.
For experiment [12], the system named is TK-10 renal.
The subject of experiment [13] is ACHN renal. Particulars: 10 µM unless noted.
The test system of experiment [14] is CAKI-1 renal. Particulars: 10 µM unless noted.
The test system of experiment [15] is A498 renal. Particulars: 10 µM unless noted.
Experiment [16] relates to CCRF-CEM leukemia. Particulars: 10 µM unless noted.
In experiment [17] the test system is MOLT-4 leukemia. Particulars: 10 µM unless noted.
The test system of experiment [18] is SK-MEL-2 melanoma. Particulars: 10 µM unless noted.
Experiment [19] concerns EKVX NSCLC. Particulars: 10 µM unless noted.
In experiment [20] the test system is SNB-75 CNS. Particulars: 10 µM unless noted.

Where “and” joins values, the source holds several entries; their conditions need not be identical. Identical values can stand only once. Compounds without any hit were thinned out: in the full panel of roughly 83,000, 20% have a hit.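 Interpretation: 100, growth as untreated; towards 0, rising growth inhibition; 0, no net growth; 0 to -100, cell death. Compounds scoring below 10 were considered active.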 Values without a mark were called inactive. Calls of active or inactive are those of the source.

Take `FC(F)(F)c1cc(NC2=NCCN=C(Nc3cc(C(F)(F)F)cc(C(F)(F)F)c3)SS2)cc(C(F)(F)F)c1`: the growth in [1] was 37.8%; in experiment [2] it was 49%; in experiment [3], 56.5%; in experiment [4], 23.3%; in experiment [5] it was 17.1%; in experiment [6], 50.2%. The growth is 35.6% in experiment [7] (10 µM unless noted); 50.5% in experiment [8]; 74.7% in experiment [9]; 47.2% in experiment [10]; 35.1% in [11]; 58.4% in [12] (10 µM unless noted). Further, the growth in experiment [13] was 43.5%; in experiment [14] it was 48.1%; in [15] it was 58%; in [16] it was 28.8%; in [17], 51.2%.

As for `Nc1ccc2ccccc2c1-c1c(N)ccc2ccccc12`, the growth in experiment [1] was 30.7%; in experiment [2], 7.41% (active); in experiment [3] it was 44.1%; in experiment [4], 21.5%; in experiment [5], 31.2%; in experiment [6], 25.5%. Further, the growth is 24.9% in experiment [7] (10 µM unless noted); 36.8% in experiment [8]; 56.4% in [9]; 15.5% in experiment [18]; 36.5% in [19]; 37% in experiment [10]. The growth in [11] is 40.8%; in experiment [12] (10 µM unless noted) it was 34.9%; in [13], 38.8%; in [14] it was 28.6%; in [15] it was 14.6%; in experiment [16], 12.9%. Also, the growth in [17] is 17.4%.

Regarding `Cc1ccc2nc(-c3ccc(N=Cc4ccccc4O)cc3)sc2c1`, the growth is 80.1% in [1]; 47.4% in experiment [20]; 92.3% in [3]; 91.6% in experiment [4]; 85.4% in [5]; 109% in [6]. Further, the growth in experiment [7] (10 µM unless noted) is 84.7%; in experiment [8], 86.9%; in experiment [9], 110%; in [18], 101%; in experiment [19], 90.3%; in experiment [10] it was 90.4%. For the same compound, the growth is 60% in experiment [11]; 139% in [12] (10 µM unless noted); 90.6% in experiment [13]; 67.7% in experiment [14]; 64.5% in [15]; 77.4% in [16]. In experiment [17], the growth is 82.3%.

For the compound `C=CC(C)(C)n1cc(C2=C(O)C(=O)C(c3cn(C(C)(C)C=C)c4ccccc34)=C(O)C2=O)c2ccccc21`, the growth in experiment [1] is 84.2%; in [2], 99.3%; in experiment [3] it was 80.2%; in [4], 82.6%; in experiment [5], 80.8%; in experiment [7] (10 µM), 100%. The growth was -85.8% (active) and -96.5% (active) in [7] (100 µM); 97.2% in experiment [8]; 95.9% in experiment [18]; 87.2% in experiment [19]; 101% in [10]; 74.1% in experiment [11]. Further, the growth in [12] (10 µM) was 92.7%; in experiment [12] (100 µM), -99.2% (active) and -100% (active); in experiment [13] it was 94.4%; in experiment [14] it was 89.7%; in [16], 78.5%; in [17], 88.7%.

`CCCCCCCCCCC(=O)CCCCCCCCCC`: the growth in [1] is 99.7%; in experiment [2], 104%; in [3], 109%; in experiment [4], 101%; in experiment [5], 97.8%; in experiment [6] it was 102%. Also, the growth is 105% in experiment [7] (10 µM unless noted); 94.6% in experiment [8]; 106% in experiment [9]; 111% in experiment [18]; 102% in experiment [10]; 85.8% in experiment [11]. Moreover, the growth in experiment [12] (10 µM unless noted) was 98.8%; in [13] it was 96.7%; in [14] it was 95%; in [15], 107%; in [17], 92%.

For the compound `O=C(O)Cc1cccc2ccccc12`, the growth in experiment [1] was 102%; in experiment [2], 105%; in experiment [3] it was 116%; in [4], 95.1%; in [5] it was 106%; in [6] it was 118%. Moreover, the growth in experiment [7] (10 µM unless noted) is 110%; in experiment [8] it was 97%; in experiment [9], 121%; in [19], 101%; in experiment [10] it was 121%; in [11], 93.6%. For the same compound, the growth was 102% in experiment [12] (10 µM unless noted); 103% in [13]; 94.6% in experiment [14]; 106% in experiment [15]; 9.03% (active) in [17].

As for `Cc1ccc(OC(=O)c2ccccc2)cc1`, the growth is 118% in experiment [1]; 95.3% in [2]; 109% in experiment [3]; 94.8% in [4]; 105% in experiment [5]; 101% in experiment [6]. Moreover, the growth in experiment [7] (10 µM unless noted) was 112%; in [8] it was 105%; in experiment [9] it was 120%; in [19], 122%; in [10], 109%; in experiment [11], 97.2%. The growth in experiment [12] (10 µM unless noted) is 98.1%; in experiment [13], 117%; in [14] it was 114%; in experiment [15], 95.6%; in experiment [16], 108%; in experiment [17] it was 104%.

With `O=C(Nc1ccc([N+](=O)[O-])cc1)C(=O)Nc1ccc([N+](=O)[O-])cc1`, the growth in [1] was 101%; in experiment [2], 91.5%; in [3], 99.6%; in experiment [4], 81.2%; in experiment [5], 90.5%; in [6], 100%. Further, the growth in [7] (10 µM unless noted) is 97%; in [8] it was 94.9%; in experiment [9], 115%; in [18] it was 97%; in experiment [19], 103%; in experiment [10], 102%. In addition, the growth was 89.1% in [11]; 98.5% in [12] (10 µM unless noted); 107% in experiment [13]; 98.1% in [14]; 100% in experiment [15]; 101% in experiment [16]. The growth in [17] is 101%.

On to `CCCCCCCCNC(=O)C(C)C`, for which the growth in experiment [1] was 106%; in experiment [2], 95.5%; in experiment [3], 101%; in experiment [4], 101%; in experiment [5], 94.9%; in experiment [6], 103%. The growth in [7] (10 µM unless noted) was 96%; in experiment [8] it was 98%; in [9] it was 101%; in experiment [19], 99.9%; in [10] it was 95.8%; in experiment [11], 99.1%. Moreover, the growth was 98.5% in [12] (10 µM unless noted); 108% in [13]; 81.5% in [15]; 102% in experiment [16]; 107% in experiment [17].
